Compounds with a hit are over-represented: about 14% of the library has one in this group of screens.
HSD17B inhib: HSD17B dehydrogenase inhibition | Q99714 | Potency, µM (series often up to 57.1 µM), usual class: inhibitors | recombinant HSD17B10, NADH fluorescence kinetic | 75,000 compounds, 7.6% hits;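 note: the protocol describes HADH2 (HSD17B10) and not the HSD17B4 of the title; nearly all actives have a fitted effect of over 70% in size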
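His-tagged E. coli-expressed HADH2 at 20 nM in 100 mM Tris-HCl pH 9.0 with 0.01 % Tween-20, preincubated 15 min with compound at room temperature. Reaction with 1 mM NAD+ and 90 uM beta-hydroxybutyryl coenzyme A; NADH fluorescence (360/450 nm) read kinetically over 4 min, last minus first point.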
AID923: qHTS Assay for Allosteric/Competitive Inhibitors of Caspase-1: Spectroscopic Profiling in AFC Spectral Region. compound fluorescence, AFC spectral region (405/520 nm). Potency, µM (titrated, usually from 57.5 µM), usual class: activators. 75,000 compounds, 1.1% hits
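Baseline compound fluorescence (AFC region, 405 nm ex/520 nm em) taken from the intercept of kinetic reads with 50 nM caspase-1 and 5 uM Ac-WEHD-AFC; normalized to an on-plate AFC standard curve; compounds titrated up to 57 uM.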
CRE-bla Fsk: alters forskolin-stimulated CRE reporter signaling in CHO cells; 71,000 compounds, 2.5% hits; Potency, µM (highest dose often 38.2 µM), hits mostly activators; CHO CRE-bla reporter (cAMP response element driving beta-lactamase), forskolin EC10, beta-lactamase ratio; active = well fitted activation curve with a large enough effect in the signal ratio, with a control signal flat, not every such curve was filed as active; inconclusive = small, poorly fitted or top-dose-only effect, or effect the other way, or a change in a side signal; the % refers to the signal ratio
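CRE-bla CHO reporter cells treated with compound titration plus EC10 NKH 477 (water-soluble forskolin), incubated 3 h at 37 °C; CCF4 loading 2 h at room temperature, 460/530 nm emission ratio read, AC50 values derived for positive or negative modulators.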
HADH2 inh: HADH2 (human) dehydrogenase inhibition; Q99714; recombinant HADH2, NADH fluorescence, beta-hydroxybutyryl-CoA; Potency, µM (series often up to 57.1 µM), usual class: inhibitors; 73,000 compounds, 3.4% hits; note: nearly all actives have a fitted effect of over 60% in size
Target sequence (Q99714 whole entry, looked up, one chain of several): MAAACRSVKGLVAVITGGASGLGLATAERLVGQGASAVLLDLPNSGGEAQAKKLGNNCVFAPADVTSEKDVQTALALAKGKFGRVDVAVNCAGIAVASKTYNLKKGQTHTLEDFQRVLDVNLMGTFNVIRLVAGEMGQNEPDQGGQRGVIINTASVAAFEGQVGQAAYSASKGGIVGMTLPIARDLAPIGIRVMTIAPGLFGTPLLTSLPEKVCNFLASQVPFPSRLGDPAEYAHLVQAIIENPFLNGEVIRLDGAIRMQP
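20 nM HADH2 + cpd, 15 min RT; add 1 mM NAD+/90 uM beta-hydroxybutyryl-CoA; kinetic fluorescence 360/450 nm, 4 min. Tris-HCl pH 9.0, 0.01% Tween-20.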
4MU fluor: compound fluoresces in the 4-MU spectral region. compound autofluorescence, 340/450 nm, 4-MU equivalents; hits give high values. max dye-equivalent concentration, M. 59,000 compounds, 11% hits. AID 589; in the data active = max dye-equivalent concentration above about 10 nM; inconclusive = mostly about 1.1 nM to 9.6 nM
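Compounds in 100 mM Tris, pH 8.0, incubated 15 min at room temperature, then fluorescence read at 340 nm excitation/450 nm emission. Signal converted to 4-MU dye-equivalent concentration using an on-plate six-point 4-MU standard curve.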
A350 fluor: compounds fluorescent in Alexa 350 spectral region; Compound autofluorescence, 340/450 nm, Alexa 350 dye-equivalents; hits give high values; max dye-equivalent concentration, M; 59,000 compounds, 11% hits; AID 590; in the data active = max dye-equivalent concentration above about 10 nM; inconclusive = mostly about 1.1 nM to 9.6 nM
CHO tox 24h: CHO cell toxicity at 24 h by ATP luminescence; activity, negative = viability loss, % at 46.1 µM; 120 tested, under 10 active; shares compounds with CRE-bla Fsk; CRE-bla CHO viability, ATP luminescence, 24 h; AID 905
CHO tox 40h: cytotoxicity in CRE-bla CHO cells at 40 h; 120 tested, under 10 active; Potency, µM, actives largely listed as inhibitors; CRE-bla CHO viability, ATP luminescence, 40 h; shares compounds with CRE-bla Fsk; AID 906
CREB luc CRC: confirmation of CRE signaling potentiators in HEK293 CREB reporter cells; shares compounds with CRE-bla Fsk; HEK293 CRE-luc2P, NKH477 EC10 potentiation, luminescence, 4 h; Potency, µM (highest dose often 38.3 µM), actives largely listed as activators; 120 compounds, 80% hits
A number is an active result; 0 = inactive; ? = inconclusive; - = not tested or not shown; [ ] = another dose, or the depositor's remark. Unless noted, calls come from the whole dose curve; as a rule, active = well fitted curve in the direction sought with a large enough effect; inconclusive = small, poorly fitted or top-dose-only effect, or another doubt; inactive = no such curve, though single readings can be large; an effect the other way counts as inactive or inconclusive.

SMILES	HSD17B inhib	AID923	CRE-bla Fsk	HADH2 inh	4MU fluor	A350 fluor	CHO tox 24h	CHO tox 40h	CREB luc CRC
COc1ccc(NC(C)=O)cc1NC(=O)CSc1nnc(-c2ccccn2)n1C	0	0	0	0	0	0	-	-	-
CSc1nnc2c3ccccc3n(CCc3ccccc3)c2n1	0	0	0.016µM	0[11.4 µM]	-	-	?	?	3.2µM
C=CCNc1nc(Nc2ccc(OC)cc2OC)nc(OCC)n1	0	0	5µM	0	0	0	0	0	10µM
CC(C)(C)c1ccc([C@@H](O)CCCN2CCC(C(O)(c3ccccc3)c3ccccc3)CC2)cc1	0	0	?	0	?	?	-	-	-
Cc1nn(-c2ccccc2)c2sc(C(=O)N(CC(=O)NC(C)(C)C)Cc3ccco3)cc12	0	0	0	0	0	0	?	?	13µM
Cc1cc2n(n1)C(c1sccc1C)Nc1c(C)cccc1-2 (centres undefined)	20µM	0	0	0	1.8e-08M	2.4e-08M	-	-	-
CCc1nc(SCC(=O)Nc2ccc3c(c2)OCCO3)c2oc3ccccc3c2n1	0	0	0.4µM	0	0	0	?	32µM	4µM
CN(C)c1nc(N(C)C)nc(N(C)C)n1	0	0	0	?	0	0	0	0	?
O=C1C2=CC[C@H]3C(=O)N(C[C@@H]4CCCO4)C(=O)[C@@H]3[C@@H]2[C@H](O)[C@@H]2O[C@H]12	0[11.4 µM]	0[11.5 µM]	-	?	-	-	-	-	-
COc1ccccc1-c1noc(-c2cccnc2)n1	0	0	0	0	0	0	-	-	-
Cc1[nH]n2c(=O)cc(C(C)C)nc2c1-c1ccccc1	32µM	0	?	?	?	?	-	-	-
Cc1ccc(Nc2c3c(nc4ncnn24)CCC3)cc1	0	0	0	0	0	0	0	0	13µM
CCCN1CCN(c2ncnc3c2nnn3Cc2ccccc2)CC1	0	0	0	0	0	0	-	-	-
Cc1nc(SCC(=O)Nc2ccc3c(c2)OCCO3)c2oc3ccccc3c2n1	0	0	0.25µM	0	0	0	0	0	5µM
CCOC(=O)Cc1cc(=O)n2[nH]c(C)c(-c3ccc(OC)cc3)c2n1	?	0	0	0	0	?	-	-	-
Nc1nc(CSCc2ccccc2)nc(N2CCOCC2)n1	0	0	0	0	0	0	0	0	2.8µM
NC(N)=NNC(=O)C(=O)O	0[11.4 µM]	0[11.5 µM]	?	0[11.4 µM]	0	0	-	-	-
CCCCCOC(=O)c1[nH]c2c(c1C)C(=O)CC(c1ccco1)C2 (centres undefined)	0	0	0.079µM	0	-	-	0	0	0
C[C@H]1NC(=O)NC1=O	0	0	0	0	0	0	-	-	-
CCCCn1c(SCC(=O)N2CCC(C)CC2)nc2cc(S(N)(=O)=O)ccc21	0	0	0	0	0	0	-	-	-
Cc1cccn2c(=O)c(/C=C(\C#N)S(=O)(=O)c3ccccc3)c(N3CCN(C)CC3)nc12	-	-	-	-	1.9e-08M	2.1e-08M	-	-	-
Cc1sc2nc(SCc3nc4ccccc4[nH]3)n(Cc3ccco3)c(=O)c2c1C	0	0	0.63µM	0	?	?	0	?	1.6µM
CCCCNC(=O)c1cccc(C(=O)NCCCC)c1	0	0	0	0	0	0	-	-	-
CC1(C)CC(=O)C2=C(C1)OC(N)=C(C#N)C21C(=O)N2CCCc3cccc1c32 (centres undefined)	0	0	0	0	0	0	-	-	-

Assay outcomes: PubChem, National Center for Advancing Translational Sciences (NCATS)
